# Key:
# Assay in all cases: DAPPL (digital affinity profiling via proximity ligation, sequencing); 10 mM Tris-HCl pH 7.5, 50 mM NaCl, 1 mM DTT, 4% glycerol, room temperature, 30 min; GST-TFs on glutathione beads, 16-mer random dsDNA library, 0.1% formaldehyde crosslink after washing; high values mean tight binding
# Conditions in all cases: protein: recombinant; tags: N-terminal GST; dsDNA, one strand shown
# SPIC = target: T1, SPIC (Homo sapiens, UniProt Q8N5J4 1-248)
# T1 sequence: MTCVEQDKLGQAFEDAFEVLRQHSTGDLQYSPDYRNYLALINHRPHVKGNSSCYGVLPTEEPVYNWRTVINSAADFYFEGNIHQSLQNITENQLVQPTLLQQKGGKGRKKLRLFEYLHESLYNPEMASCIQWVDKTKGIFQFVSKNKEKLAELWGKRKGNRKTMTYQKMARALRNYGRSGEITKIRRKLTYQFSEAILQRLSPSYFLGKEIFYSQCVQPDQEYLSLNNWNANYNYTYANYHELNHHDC
# How it was run: (§1)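 Sequencing on an Illumina NextSeq500 followed washing, crosslinking with 0.1% formaldehyde, proximity ligation (BsaI/T4 ligase, 1 h, 37 °C) and PCR amplification of pools that had been incubated for 30 min at room temperature with 200 nmole of a random double-stranded 16-mer DNA library in Tris/NaCl/DTT/glycerol buffer. Each pool held DNA-barcoded human transcription factors, expressed in yeast as GST fusions and captured on glutathione beads, plus a tag-only sample. Binding signal is a hexamer's read frequency for a factor divided by its frequency in the tag-only sample.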
# ELF4 = ELF4 (Homo sapiens, UniProt Q99607 1-663)
# Chain of ELF4 (Q99607 whole entry): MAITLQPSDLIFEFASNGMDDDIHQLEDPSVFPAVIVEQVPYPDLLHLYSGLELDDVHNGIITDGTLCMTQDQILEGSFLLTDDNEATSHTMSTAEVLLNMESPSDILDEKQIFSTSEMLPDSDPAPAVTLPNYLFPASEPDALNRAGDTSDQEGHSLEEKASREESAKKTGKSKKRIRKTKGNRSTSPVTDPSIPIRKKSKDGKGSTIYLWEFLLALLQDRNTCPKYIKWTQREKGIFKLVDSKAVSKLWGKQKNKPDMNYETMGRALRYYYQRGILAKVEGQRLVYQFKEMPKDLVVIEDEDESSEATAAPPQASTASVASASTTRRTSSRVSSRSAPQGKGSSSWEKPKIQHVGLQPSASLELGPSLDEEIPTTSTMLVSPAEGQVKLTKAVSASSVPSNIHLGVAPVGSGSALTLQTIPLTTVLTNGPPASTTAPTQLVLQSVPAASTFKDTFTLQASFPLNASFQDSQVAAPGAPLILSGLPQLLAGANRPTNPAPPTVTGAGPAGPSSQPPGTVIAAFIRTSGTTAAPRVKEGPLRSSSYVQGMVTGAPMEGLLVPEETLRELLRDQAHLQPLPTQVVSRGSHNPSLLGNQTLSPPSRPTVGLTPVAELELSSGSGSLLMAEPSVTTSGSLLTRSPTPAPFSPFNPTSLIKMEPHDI
# How it was run: as §1
# ELK4 = target: T2, ELK4 (Homo sapiens, UniProt P28324-2 1-405)
# T2 sequence: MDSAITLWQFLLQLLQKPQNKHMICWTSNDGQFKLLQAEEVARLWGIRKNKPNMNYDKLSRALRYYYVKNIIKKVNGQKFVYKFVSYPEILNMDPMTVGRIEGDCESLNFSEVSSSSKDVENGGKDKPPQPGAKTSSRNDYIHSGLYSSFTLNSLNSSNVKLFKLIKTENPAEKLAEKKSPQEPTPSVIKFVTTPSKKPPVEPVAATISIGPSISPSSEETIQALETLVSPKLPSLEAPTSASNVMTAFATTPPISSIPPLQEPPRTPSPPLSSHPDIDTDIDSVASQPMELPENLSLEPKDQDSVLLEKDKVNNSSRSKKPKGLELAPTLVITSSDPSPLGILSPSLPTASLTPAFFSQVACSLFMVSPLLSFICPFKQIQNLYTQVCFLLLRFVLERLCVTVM
# How it was run: as §1
# ETV2 = target: T3, ETV2 (Homo sapiens, UniProt O00321 1-342)
# T3 sequence: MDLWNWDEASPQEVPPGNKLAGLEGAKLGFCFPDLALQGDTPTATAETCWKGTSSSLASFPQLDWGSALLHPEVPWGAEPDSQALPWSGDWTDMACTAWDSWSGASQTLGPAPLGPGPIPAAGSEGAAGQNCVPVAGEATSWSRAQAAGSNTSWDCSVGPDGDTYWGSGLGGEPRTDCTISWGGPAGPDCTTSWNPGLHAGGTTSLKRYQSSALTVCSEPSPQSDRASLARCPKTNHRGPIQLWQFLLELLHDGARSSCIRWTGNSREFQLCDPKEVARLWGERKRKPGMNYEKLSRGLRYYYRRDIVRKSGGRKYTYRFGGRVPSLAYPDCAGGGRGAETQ
# How it was run: as §1
# ETV1 = ETV1 (Homo sapiens, UniProt P50549 1-477)
# Chain of ETV1 (P50549 whole entry): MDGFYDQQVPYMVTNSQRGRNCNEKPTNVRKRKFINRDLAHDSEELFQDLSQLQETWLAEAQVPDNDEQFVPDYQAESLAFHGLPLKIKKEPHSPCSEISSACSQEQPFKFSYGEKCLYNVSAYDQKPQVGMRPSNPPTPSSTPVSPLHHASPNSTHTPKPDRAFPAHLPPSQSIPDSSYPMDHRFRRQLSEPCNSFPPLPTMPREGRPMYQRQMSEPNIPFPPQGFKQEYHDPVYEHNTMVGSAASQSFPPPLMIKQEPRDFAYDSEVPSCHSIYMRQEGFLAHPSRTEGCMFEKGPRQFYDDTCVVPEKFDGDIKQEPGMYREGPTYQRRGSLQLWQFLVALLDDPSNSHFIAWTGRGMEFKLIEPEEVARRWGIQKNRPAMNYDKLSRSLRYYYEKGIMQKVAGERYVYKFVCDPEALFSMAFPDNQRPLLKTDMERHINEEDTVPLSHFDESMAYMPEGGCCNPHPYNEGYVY
# How it was run: as §1
# ERF = target: T4, ERF (Homo sapiens, UniProt P50548 1-548)
# T4 sequence: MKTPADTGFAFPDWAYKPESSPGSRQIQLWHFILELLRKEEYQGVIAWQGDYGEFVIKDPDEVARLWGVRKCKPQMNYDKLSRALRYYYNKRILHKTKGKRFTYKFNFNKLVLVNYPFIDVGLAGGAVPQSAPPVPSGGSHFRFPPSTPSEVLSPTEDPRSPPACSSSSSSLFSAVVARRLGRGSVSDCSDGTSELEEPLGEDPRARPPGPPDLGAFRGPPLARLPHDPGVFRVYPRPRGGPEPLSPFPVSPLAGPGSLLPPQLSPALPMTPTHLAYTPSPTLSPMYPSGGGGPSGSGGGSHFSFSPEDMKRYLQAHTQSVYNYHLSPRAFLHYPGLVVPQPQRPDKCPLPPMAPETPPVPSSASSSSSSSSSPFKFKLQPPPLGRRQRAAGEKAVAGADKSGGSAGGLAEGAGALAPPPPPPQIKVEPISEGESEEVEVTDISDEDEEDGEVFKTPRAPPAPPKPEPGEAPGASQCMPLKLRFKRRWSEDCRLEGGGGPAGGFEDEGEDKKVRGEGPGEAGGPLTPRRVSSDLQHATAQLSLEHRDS
# How it was run: as §1
# SPDEF = target: T5, SPDEF (Homo sapiens, UniProt O95238 1-335)
# T5 sequence: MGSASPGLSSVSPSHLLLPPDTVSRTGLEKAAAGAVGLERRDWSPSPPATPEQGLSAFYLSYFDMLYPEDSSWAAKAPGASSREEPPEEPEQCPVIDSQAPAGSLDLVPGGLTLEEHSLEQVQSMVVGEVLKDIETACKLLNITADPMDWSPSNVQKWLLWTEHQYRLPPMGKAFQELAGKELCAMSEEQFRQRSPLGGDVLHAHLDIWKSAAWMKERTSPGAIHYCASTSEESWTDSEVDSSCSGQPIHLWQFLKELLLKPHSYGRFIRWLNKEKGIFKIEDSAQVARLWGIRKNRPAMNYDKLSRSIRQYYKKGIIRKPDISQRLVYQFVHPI
# How it was run: as §1
# ETV7 = target: T6, ETV7 (Homo sapiens, UniProt Q9Y603 1-341)
# T6 sequence: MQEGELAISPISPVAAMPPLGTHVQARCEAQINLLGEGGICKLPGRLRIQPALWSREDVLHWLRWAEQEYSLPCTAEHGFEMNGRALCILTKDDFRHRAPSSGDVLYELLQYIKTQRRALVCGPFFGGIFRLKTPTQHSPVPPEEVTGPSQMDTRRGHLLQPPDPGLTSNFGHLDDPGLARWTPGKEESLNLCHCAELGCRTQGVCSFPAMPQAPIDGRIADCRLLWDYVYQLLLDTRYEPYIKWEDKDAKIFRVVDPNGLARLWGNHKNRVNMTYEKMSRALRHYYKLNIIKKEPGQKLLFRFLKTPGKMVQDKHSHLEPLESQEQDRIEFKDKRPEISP
# How it was run: as §1
# ELF5 = target: T7, ELF5 (Homo sapiens, UniProt Q9UKW6-2 1-255)
# T7 sequence: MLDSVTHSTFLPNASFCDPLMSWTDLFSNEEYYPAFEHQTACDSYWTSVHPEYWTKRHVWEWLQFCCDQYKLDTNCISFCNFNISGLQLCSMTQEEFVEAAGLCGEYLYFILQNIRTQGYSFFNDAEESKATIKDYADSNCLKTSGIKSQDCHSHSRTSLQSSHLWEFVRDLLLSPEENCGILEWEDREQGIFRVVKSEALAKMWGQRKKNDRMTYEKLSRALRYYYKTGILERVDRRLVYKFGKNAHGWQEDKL
# How it was run: as §1
# ETV3 = target: T8, ETV3 (Homo sapiens, UniProt P41162-2 1-143)
# T8 sequence: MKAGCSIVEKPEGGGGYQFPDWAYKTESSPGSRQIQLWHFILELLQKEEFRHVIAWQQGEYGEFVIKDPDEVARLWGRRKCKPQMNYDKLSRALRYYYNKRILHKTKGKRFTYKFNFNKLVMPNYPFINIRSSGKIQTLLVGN
# How it was run: as §1
# ETV6 = ETV6 (Homo sapiens, UniProt P41212 1-452)
# Chain of ETV6 (P41212 whole entry): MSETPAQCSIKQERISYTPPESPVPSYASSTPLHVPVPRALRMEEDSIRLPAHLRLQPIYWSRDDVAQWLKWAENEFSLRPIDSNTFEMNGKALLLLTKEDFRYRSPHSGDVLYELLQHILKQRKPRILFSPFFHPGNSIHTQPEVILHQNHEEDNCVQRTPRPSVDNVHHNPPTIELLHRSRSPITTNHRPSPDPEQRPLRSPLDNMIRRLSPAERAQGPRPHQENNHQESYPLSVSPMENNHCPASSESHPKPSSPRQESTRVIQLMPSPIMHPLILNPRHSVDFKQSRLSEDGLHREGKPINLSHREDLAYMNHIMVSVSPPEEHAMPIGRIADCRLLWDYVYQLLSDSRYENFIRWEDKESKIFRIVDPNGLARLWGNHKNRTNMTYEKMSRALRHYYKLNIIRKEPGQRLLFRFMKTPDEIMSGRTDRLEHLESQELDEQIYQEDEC
# How it was run: as §1
sequence,measurement,setting,value
ACCACG,binding signal,SPIC,"1.08 fold enrichment (6-mer frequency, TF over GST control)"
same,binding signal,ELF4,"1.05 fold enrichment (6-mer frequency, TF over GST control)"
same,binding signal,ELK4,"1.11 fold enrichment (6-mer frequency, TF over GST control)"
same,binding signal,ETV2,"1.09 fold enrichment (6-mer frequency, TF over GST control)"
same,binding signal,ETV1,"1.05 fold enrichment (6-mer frequency, TF over GST control)"
same,binding signal,ERF,"1.03 fold enrichment (6-mer frequency, TF over GST control)"
same,binding signal,SPDEF,"1.06 fold enrichment (6-mer frequency, TF over GST control)"
same,binding signal,ETV7,"1.04 fold enrichment (6-mer frequency, TF over GST control)"
same,binding signal,ELF5,"1.02 fold enrichment (6-mer frequency, TF over GST control)"
same,binding signal,ETV3,"1.04 fold enrichment (6-mer frequency, TF over GST control)"
same,binding signal,ETV6,"1.02 fold enrichment (6-mer frequency, TF over GST control)"

# — paper PMC7862700, “An all-to-all approach to the identification of sequence-specific readers for epigenetic DNA modifications on cytosine”
